Values joined by “and” are separate entries in the source; they are usually repeats but may differ in a detail not shown here. Identical values can stand only once. Inconclusive results are not listed. Active and inactive are the calls of the source. The call rests on the fitted dose curve; in most records, active means well fitted inhibition curve with a large enough effect; inconclusive means small, poorly fitted or top-dose-only effect; inactive means flat fitted curve, though single readings scatter.
Each compound was assayed against 15-hydroxyprostaglandin dehydrogenase [NAD(+)] (Homo sapiens) (UniProt P15428) (assay: Extended Characterization of HPGD Inhibitors: Activity in Primary Assay (HPGD)). Conditions: recombinant HPGD, NADH fluorescence, PGE2 substrate.
15-hydroxyprostaglandin dehydrogenase [NAD(+)] (Homo sapiens), sequence (P15428 whole entry, looked up): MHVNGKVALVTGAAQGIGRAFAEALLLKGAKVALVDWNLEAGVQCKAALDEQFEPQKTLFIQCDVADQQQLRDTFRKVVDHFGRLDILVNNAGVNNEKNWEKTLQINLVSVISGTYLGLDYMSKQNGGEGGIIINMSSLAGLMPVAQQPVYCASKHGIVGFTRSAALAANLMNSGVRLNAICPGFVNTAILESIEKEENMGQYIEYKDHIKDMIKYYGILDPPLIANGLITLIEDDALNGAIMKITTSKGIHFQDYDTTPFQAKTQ
Excerpt: The central role of HPGD is to inactivate prostaglandins such as prostaglandin E2 (PGE2) or prostaglandin D2 (PGD2). These prostaglandins are involved in a number of processes, including inflammation, differentiation, and cellular signaling, which makes HPGD an important target for pharmacological intervention. Inhibition of 15-PGDH (HPGD) activity was screened by utilizing prostaglandin as an electron donor and NAD+ as an electron acceptor/cofactor. An increase in the fluorescence intensity due to conversion of NAD+ to NADH was used to measure the enzyme activity. All compounds were screened using a qHTS approach, where compounds are assayed using at least seven concentrations to generate concentration-response curves for every compound. Briefly, qHTS uses an inter-plate dilution method where the first plate contains the highest concentration of a set of compounds in DMSO, while subsequent plates contain the same compounds in the same well locations, but at successive lower concentrations. NIH Chemical Genomics Center [NCGC] NIH Molecular Libraries Probe Centers Network [MLPCN] MLPCN Grant: MH084681 Assay Submitter (PI): Structural Genomics Consortium
Three uL of enzyme (20 nM final concentration) were dispensed to 1536-well Greiner black solid bottom plates. Compounds (23 nL) were transferred via Kalypsys PinTool. The plates were incubated for 15 min at room temperature, and then 1 uL of substrate/cofactor solution (Substrate/cofactor solution: 1 mM NAD+ and 30 uM prostaglandin (Sigma, prostaglandin E2, #P5640)) were added to start the reaction. The plates were immediately transferred to and read 4 times every 30 seconds on a ViewLux High-throughput CCD imager (Perkin-Elmer) using 340 nm excitation and 450 nm emission fluorescence protocol. The fluorescence intensity difference between the last and the first time points, normalized against controls, was used to compute reaction progress.
`Cc1cc(-c2nnc3n2CCCCC3)c(C)n1-c1cccnc1` was tested, and the Potency was 271 nM (active).
For `COc1ccc(-n2c(C)cc(-c3nnc4n3CCCCC4)c2C)cc1`, the Potency was 85.7 nM (active).
In the case of `Cc1cc(-c2nnc3n2CCCCC3)c(C)n1-c1ccc(Cl)cc1`, the Potency is reported as 38.3 nM (active).
In the case of `Cc1cccc(-n2cnc3cc(C(=O)N4CCCC(C)C4)ccc32)c1` (stereo not given), the Potency is reported as 21.5 nM (active).
For `Cc1cc(-c2nnc3n2CCCCC3)c(C)n1-c1ccc(C(C)(C)C)cc1`, the Potency was 85.7 nM (active) and 136 nM (active).

— PubChem BioAssay AID743171 (National Center for Advancing Translational Sciences (NCATS), 2013)
